Our source for the outcome values is PubChem BioAssay.

Each structure is given as a SMILES string. Results with a measured potency or affinity are listed apart. Calls of active or inactive are those of the source. Unless noted, how the calls were made is not given here.

Sequence of Calcium-dependent protein kinase 1 (Plasmodium falciparum (isolate 3D7)) (P62344 whole entry, looked up): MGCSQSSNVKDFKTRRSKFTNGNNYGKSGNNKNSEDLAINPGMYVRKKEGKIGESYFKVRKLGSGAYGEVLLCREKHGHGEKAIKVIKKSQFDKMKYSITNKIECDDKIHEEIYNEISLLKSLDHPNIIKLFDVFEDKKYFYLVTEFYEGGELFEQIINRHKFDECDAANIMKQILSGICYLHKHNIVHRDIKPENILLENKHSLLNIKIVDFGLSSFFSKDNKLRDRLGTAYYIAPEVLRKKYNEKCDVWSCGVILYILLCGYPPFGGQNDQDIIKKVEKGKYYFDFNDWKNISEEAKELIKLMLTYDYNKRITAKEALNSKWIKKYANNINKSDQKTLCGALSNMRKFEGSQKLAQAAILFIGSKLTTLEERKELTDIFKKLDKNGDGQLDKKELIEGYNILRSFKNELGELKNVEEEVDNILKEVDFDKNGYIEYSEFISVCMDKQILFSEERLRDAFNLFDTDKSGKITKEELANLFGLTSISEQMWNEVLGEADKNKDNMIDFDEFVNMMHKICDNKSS

The first experiment concerns the target Calcium-dependent protein kinase 1 (Plasmodium falciparum (isolate 3D7)) (UniProt P62344). Nature of the experiment: PfCDPK1 kinase inhibitors, biochemical, TCAMS library (AID 1159585; cut-off not given, nearly all actives have IC50 up to about 0.98 µM;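 further: inhibitors leave more ATP so luminescence rises with inhibition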). Conditions: recombinant PfCDPK1, Kinase-Glo ATP depletion luminescence. For orientation: Kinase-Glo measures the ATP left after a reaction by luminescence.
On to `CC(C)Cn1c(Sc2ccc(C#N)c([N+](=O)[O-])c2)nnc1-c1ccccc1Cl`, for which the result was inactive. On to `Cc1cc(C(=O)Nc2nc(-c3ccccn3)nc3ccsc23)no1`, for which the result was inactive. Take `Cc1cc(N(CCO)CCCN2CCCCC2)nc(Nc2ccc(Cl)cc2)n1`: the result was inactive.

`Cc1cccc(Cl)c1Nc1nnc(-c2cccc(C(=O)NC[C@@H]3CC[C@H]4C[C@@H]3C4(C)C)c2)o1`: the outcome was inactive. Turning to `C=CCOC(=O)N1CCC(CNCc2cccc(-c3cccc(-c4nc5c(C)cccc5[nH]4)c3)c2)C1` (stereo not given), the result was inactive. On the same count and under the same terms, the same measure for `CCC1CCCCN1S(=O)(=O)c1ccc(NC(=O)c2cc(C)on2)cc1` (stereo not given): “inactive”; for `COc1ccc(-c2ccc(S(=O)(=O)Nc3cc4c(cc3OC(C)C)CCNCC4)cc2)cc1`: “inactive”. Turning to `Cc1cccc(C(=O)Nc2ccnc(N3CCC(N(C)Cc4cccc(O)c4)CC3)c2)c1`, the outcome was inactive. Still for that read-out and setting: as for `CN1CCC(C(=O)Nc2cccc(-c3cccc(-c4nc5ccc(F)cc5[nH]4)c3)c2)CC1`, the entry is “inactive”; as for `Cc1cnc(Nc2ccccc2)nc1N[C@@H](CCCN)C(=O)Nc1ccccc1`, “inactive”.

In the next experiment the target is Plasmodium falciparum protein kinase 6 (PK6, PF3D7_1337100) (UniProt Q8IDW1). Nature of the experiment: PfPK6 kinase inhibitors, biochemical, TCAMS library (AID 1159586). The settings on record: recombinant PfPK6, Kinase-Glo ATP depletion luminescence.
Sequence of Plasmodium falciparum protein kinase 6 (PK6, PF3D7_1337100) (Q8IDW1 1-305): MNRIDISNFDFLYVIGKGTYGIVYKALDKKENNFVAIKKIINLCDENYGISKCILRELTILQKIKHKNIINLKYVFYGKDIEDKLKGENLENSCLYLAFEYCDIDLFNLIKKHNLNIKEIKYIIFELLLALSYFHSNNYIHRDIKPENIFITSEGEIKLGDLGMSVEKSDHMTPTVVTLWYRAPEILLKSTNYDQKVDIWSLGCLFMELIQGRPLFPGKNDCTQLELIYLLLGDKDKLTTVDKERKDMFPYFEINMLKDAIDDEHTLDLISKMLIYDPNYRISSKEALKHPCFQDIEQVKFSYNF
`O=C(NCCCCCN1CCC(c2c[nH]c3ccccc23)CC1)c1ccc(Cl)c(Cl)c1`: the outcome was inactive. Take `COc1cc(Cc2cnc(N)nc2N)cc(OCCCCCC(N)=O)c1OC`: the outcome was inactive. For the compound `O=C(/C=C/c1ccc(C(F)(F)F)cc1)NCCCCCN1CCN(C(=O)Nc2ccc(F)c(Cl)c2)CC1`, the result was inactive. Still for that read-out and setting: the same measure for `O=C(NC1CC1)c1ccc(N2CCC(COc3cccc(F)c3)CC2)nc1`: “inactive”. In the case of `O=C(Nc1cccc(CN2CCCN(Cc3ncc[nH]3)CC2)c1)c1cc2ccccc2s1`, the result was inactive. Still for that read-out and setting: the same measure for `O=c1cc(NCCCNCc2cc3c(Cl)cc(Cl)cc3[nH]2)[nH]c2ccccc12`: “inactive”; for `COc1ccc(CNCc2ccc(-c3cccc(-c4nc5c(C)cccc5[nH]4)c3)cc2)cc1`: “inactive”. With `CN(C)Cc1cccc(CNC(=O)c2sccc2OCc2ccc(Cl)cc2)c1`, the outcome was inactive. For the compound `COc1cc2nc(SCC(C)C)n(CCCn3ccnc3)c(=N)c2cc1OC`, the result was inactive. Consider `CCOc1ccc2nc(C)cc(NN=Cc3cccc(F)c3)c2c1`, for which the outcome was inactive. Take `O=C(NC1CC1)c1ccc(N2CCC(Cc3ccccc3)CC2)c([N+](=O)[O-])c1`: the result was inactive. In the case of `O=S(=O)(ON=C1CCc2ccccc21)c1ccc(Cl)cc1`, the outcome was inactive. For `CCc1cn2c3c(cc(C(=O)N[C@@H](Cc4cccc(F)c4)[C@H](O)CNC4CCOCC4)cc13)N(C)S(=O)(=O)CC2`, the outcome was inactive. Turning to `COc1ccc(Cl)cc1NC(=O)C(C)Nc1ccc(-c2ccccc2)cc1` (stereo not given), the result was inactive.

Consider `CC(Cc1ccc(OCCCCOc2ccccc2)cc1)NCCc1ccc(Oc2ccccc2)cc1` (stereo not given), for which the outcome was inactive.

For `OCCN1CCN(Cc2ccc(-c3cccc(-c4nc5ccc(C(F)(F)F)cc5[nH]4)c3)cc2)CC1`, the result was inactive. For the compound `CCN(CC)CCN(Cc1ccc(-c2ccc(C(F)(F)F)cc2)cc1)C(=O)Cn1cc(CCCCc2cccc(F)c2F)c(=O)c2ccccc21`, the result was inactive. Consider `O=c1c(NCCCN(Cc2ccc(F)cc2)c2ccccn2)c(NCc2cccnc2)c1=O`, for which the result was inactive. Turning to `COc1ccc(-c2ccc(NC(=O)c3ccc(F)cc3)cc2)cc1CN1CCCN(C)CC1`, the outcome was inactive. For the compound `O=C(Nc1cncc(NC(=O)c2ccc(Cl)c(Cl)c2)c1)c1ccc(Cl)c(Cl)c1`, the outcome was inactive. `CCn1cnc2c(Nc3cccc([N+](=O)[O-])c3)nc(N3CCC(N4CCCCC4)CC3)nc21`: the result was inactive. Regarding `NC1CCN(c2nc(NCCCc3ccc(O)cc3)nc(NCc3ccccc3-c3ccc(C(F)(F)F)cc3)n2)CC1`, the result was inactive. Turning to `CC(C)CNC(=O)c1cncc(-c2cccc(CNC3Cc4ccccc4C3)c2)c1`, the outcome was inactive.

As for `CC(C)COc1ccc(Cl)cc1Cc1nc(-c2nc3nc(N4CCN(C)CC4)ccc3[nH]2)cs1`, the result was inactive. On to `COc1cc(OC)cc(C(=O)Nc2nc(-c3ccccn3)cs2)c1`, for which the result was inactive. On to `O=C(Nc1ccccc1)Nc1ccc(-c2cccc(-c3nc4ccc(C(F)(F)F)cc4[nH]3)c2)cc1`, for which the result was inactive. For the compound `CN(CCCCCN1CCC(NC(=O)Nc2ccc(Oc3ccccc3)cc2)C1)C(=O)/C=C/c1ccc(Cl)c(Cl)c1` (stereo not given), the result was inactive. Turning to `CCCCNCc1ccc(-c2nc(CN(C(=O)Nc3cc([N+](=O)[O-])ccc3F)C3Cc4ccccc4C3)cs2)cc1`, the result was inactive.

`Cc1cc(NC(=O)Nc2ccc3nccc(N4CCN(C)CC4)c3c2)ccc1Br`: the outcome was inactive.

Turning to `CS(=O)(=O)c1cccc(-c2cnc(N)c3cc(-c4cccc(F)c4)ccc23)c1`, the outcome was inactive.

Regarding `CC(C)Cn1c(Sc2ccc(C#N)c([N+](=O)[O-])c2)nnc1-c1ccccc1Cl`, the outcome was inactive.

`Cc1cc(C(=O)Nc2nc(-c3ccccn3)nc3ccsc23)no1`: the outcome was inactive. Still for that read-out and setting: the same measure for `Cc1cc(N(CCO)CCCN2CCCCC2)nc(Nc2ccc(Cl)cc2)n1`: “inactive”. As for `Cc1cccc(Cl)c1Nc1nnc(-c2cccc(C(=O)NC[C@@H]3CC[C@H]4C[C@@H]3C4(C)C)c2)o1`, the outcome was inactive. On to `C=CCOC(=O)N1CCC(CNCc2cccc(-c3cccc(-c4nc5c(C)cccc5[nH]4)c3)c2)C1` (stereo not given), for which the outcome was inactive. In the case of `CCC1CCCCN1S(=O)(=O)c1ccc(NC(=O)c2cc(C)on2)cc1` (stereo not given), the result was inactive. For `COc1ccc(-c2ccc(S(=O)(=O)Nc3cc4c(cc3OC(C)C)CCNCC4)cc2)cc1`, the result was inactive.

On to `Cc1cccc(C(=O)Nc2ccnc(N3CCC(N(C)Cc4cccc(O)c4)CC3)c2)c1`, for which the outcome was inactive. In the case of `CN1CCC(C(=O)Nc2cccc(-c3cccc(-c4nc5ccc(F)cc5[nH]4)c3)c2)CC1`, the result was inactive. The same measure, in the same setting: as for `Cc1cnc(Nc2ccccc2)nc1N[C@@H](CCCN)C(=O)Nc1ccccc1`, the entry is “inactive”.
